The values that follow come from PubChem BioAssay AID2599 (Sanford-Burnham Center for Chemical Genomics, 2010).

The structures appear in SMILES notation. Hit rate of the full screen: of about 330,000 compounds, about 5,800 (1.8%) were called active. Shown is part of a subset that was picked to be rich in actives. A number with no mark means an inactive call.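 The calls were made as follows: active = inhibition above about 50% at the single tested dose (limit read from the data); inactive = the rest.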

The target in this test is Sentrin-specific protease 6 (Homo sapiens) (UniProt Q9GZR1). The test is described as follows: inhibition of human SENP6 catalytic domain – biochemical, luminescence, uHTS, primary screen (AID 2599).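 Also: plate controls were DMSO wells with enzyme for no effect and DMSO wells lacking enzyme for full effect.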 The settings on record: Recombinant SENP6 catalytic domain, aminoluciferin luminescence; at 10 µM; stronger effect = higher value.
Sequence of Sentrin-specific protease 6 (Homo sapiens) (Q9GZR1 628-1112 limits assumed): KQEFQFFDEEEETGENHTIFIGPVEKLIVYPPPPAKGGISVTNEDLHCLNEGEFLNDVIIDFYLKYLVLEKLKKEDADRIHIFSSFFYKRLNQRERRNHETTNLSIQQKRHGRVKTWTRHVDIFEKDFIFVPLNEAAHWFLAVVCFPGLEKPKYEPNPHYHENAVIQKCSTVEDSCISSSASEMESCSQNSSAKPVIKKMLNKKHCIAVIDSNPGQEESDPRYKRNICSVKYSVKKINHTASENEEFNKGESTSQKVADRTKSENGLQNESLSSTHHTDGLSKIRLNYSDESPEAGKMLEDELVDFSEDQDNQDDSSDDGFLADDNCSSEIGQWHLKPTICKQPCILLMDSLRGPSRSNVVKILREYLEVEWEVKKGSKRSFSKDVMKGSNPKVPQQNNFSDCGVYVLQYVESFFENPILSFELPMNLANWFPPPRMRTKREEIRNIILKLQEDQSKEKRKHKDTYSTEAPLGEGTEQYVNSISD
For orientation: inhibition means the drop in the measured response relative to a control, in per cent. With `Cc1ccc(O)c(CCc2ccccc2)n1`, the inhibition was 8.36%. Regarding `CS(=O)(=O)Nc1ccccc1N=C(c1ccccc1)c1ccccc1`, the inhibition was -6.12%. For the molecule `O=C(c1ccc(NS(=O)(=O)c2ccc3[nH]c(=O)[nH]c3c2)cc1)N1CCCCC1`, the inhibition was -7.59%. With `COc1ccc(CNC(=O)Cc2ccc(-c3ccccc3)cc2)cc1OC` the figure was -23.6%; with `Cc1[nH]n(-c2ccc([N+](=O)[O-])cc2)c(=O)c1C=NCCN1CCN(C(=O)c2ccccc2F)CC1`, 87% (active); with `CCCCc1cc(=O)oc2cc(C)cc(OCc3nn[nH]n3)c12`, -1.99%. With `CCN(CC)c1ccc(C(=O)OCC(=O)c2ccco2)cc1` the figure was -14.3%; with `O=C(Oc1ccc(Br)cc1C(=S)N1CCOCC1)c1cccc([N+](=O)[O-])c1`, -3.34%. For the molecule `CN(C)c1ccc(-c2nnc(-c3cccnc3)o2)cc1`, the inhibition was 14.7%. Turning to `O=C(c1cnccn1)N1CCN(S(=O)(=O)c2cccc(Cl)c2)CC1`, the inhibition was -6.78%. Take `COc1ccc(-n2nnnc2CNC(=O)c2ccc3ccccc3c2)cc1`: the inhibition is -6.42%. `O=[N+]([O-])c1cccc(C2=NCCS2)c1`: the inhibition was -2.08%. Take `O=C(c1ccc(OC2CCN(C/C=C/c3ccc(F)cc3)CC2)cc1)N1CCCCC1`: the inhibition is 0.618%.

As for `CC(C)N1C(=O)N(c2ccccc2)C(C)(O)CC1(C)C` (centres undefined), the inhibition is -17.1%.

For the molecule `CC1(C)Cc2c(sc3nc4n(c(=N)c23)CCCCC4)CO1`, the inhibition was -4.65%. In the case of `Cc1nc2ccccc2c(-c2ccccc2)c1C(=O)c1ccccc1` it was -18.6%. On to `O=C(C(=O)N1CCc2ccccc2C1)c1c[nH]c2ccccc12`, for which the inhibition is -7.83%.

In the case of `CCCn1nc(C(=O)OCc2nc(N)nc(Nc3ccccc3C)n2)c2ccccc2c1=O`, the inhibition was -0.795%. With `CC(NC(=S)Nc1ccc(S(N)(=O)=O)cc1)c1ccc2c(c1)OCO2` (centres undefined) the figure was 7%. Turning to `Nn1c(Cc2cccc3ccccc23)nnc1SCC(=O)N1CC(=O)Nc2ccccc21`, the inhibition was -14.3%. Regarding `CCC(=O)Nc1ccc(C(=O)Nc2cccc(OC)c2)cc1`, the inhibition was 51.2% (active). Regarding `Cn1cccc1C(=O)NC(=O)COC(=O)Cc1coc2ccc3ccccc3c12`, the inhibition was -4.09%. With `COC(=O)[C@]1(Cc2ccccc2)N[C@H](CN(C)S(=O)(=O)c2ccc(OC(F)(F)F)cc2)[C@@H]2C(=O)N(C)C(=O)[C@@H]21` the figure was 17%; with `COCCNc1nnc(SCC(=O)NNC(=O)c2ccco2)s1`, 0.175%; with `CCC(=O)Nc1ccc2nn(-c3ccc(F)cc3)nc2c1`, 76.9% (active). With `COC(=O)c1ccc(NCC(=O)c2ccccc2)cc1` the figure was 95.5% (active); with `O=C(N/N=C/c1cccnc1)c1ccc(NC(=O)c2ccc(F)cc2)cc1`, -21.5%; with `CCn1nc(C)c(CN2CCN(Cc3ccc(OC)c(C)c3C)C(CCO)C2)c1C` (centres undefined), -13.1%. In the case of `CCN(c1ccccc1)S(=O)(=O)c1cccc(C(=O)NCc2ccccc2CN2CCOCC2)c1` it was -16.6%; in that of `COc1cc(OC)cc(-c2nc(=S)n3ccsc3n2)c1`, -9.64%; in that of `O=C(/C=C/Sc1ncn[nH]1)c1ccc(Cl)cc1`, -14.2%.

Regarding `O=c1c2cc(-c3ccccc3)sc2nc2n1N=C(c1cccs1)CS2`, the inhibition was 73.2% (active). On to `CC(=NCc1ccco1)C1=C(O)c2ccccc2C1=O`, for which the inhibition is 18.6%. Consider `CCNC(=O)CC1C(=O)N(c2ccc(OC)cc2)C(=O)N1CCOC` (centres undefined), for which the inhibition is -17.8%. For `CCOC(=O)/C(C#N)=C/c1ccc(N2CCN(Cc3ccccc3)CC2)cc1`, the inhibition is -1.35%. As to `O=[N+]([O-])c1ccc(C=Nc2ccc(Cl)cc2Cl)s1`, the inhibition was 57.5% (active). As for `Cn1ccc(=Nc2ccc(NC(=O)c3ccc(N=c4ccn(C)c5ccc([N+](=O)[O-])cc45)cc3)cc2)cc1`, the inhibition is 0.718%.

As for `CC(C(=O)N1CCc2ccccc21)N(C)CC(=O)Nc1ccc(F)cc1` (centres undefined), the inhibition was -18.7%.

Turning to `Cn1cccc1C(=O)OCC(=O)c1ccc(Br)s1`, the inhibition is 80.6% (active). In the case of `Cc1ccccc1NC(=O)CSc1ccc2nnc(-c3ccccn3)n2n1` it was -3.48%; in that of `Cc1onc(C(=O)Nc2ccc3c(c2)OCO3)c1[N+](=O)[O-]`, 0.864%. As for `CCNC(=O)NNC(=O)C1CC(c2cccs2)=NO1` (centres undefined), the inhibition is -11.1%. Turning to `Cc1cccc(C)c1NC(=O)CNC(=O)c1ccc2c(c1)OCCO2`, the inhibition is -7.93%.

Regarding `N/C(=N\OC(=O)c1ccc2c(c1)OCO2)c1ccc(Br)cc1`, the inhibition is 46%. Consider `O=c1[nH]n(-c2ccc([N+](=O)[O-])cc2)c(=O)c2ccccc12`, for which the inhibition was -18.2%. As to `O=c1oc2ccccc2cc1-c1cn(-c2ccccc2)c(=S)[nH]1`, the inhibition is 94% (active).

For the molecule `O=C(N/N=C\c1cc(Br)c(Br)o1)C1COc2ccccc2O1` (centres undefined), the inhibition was -7.15%. With `CC(C)(CNC(=O)c1ccc(Cl)c(S(=O)(=O)N2CCc3ccccc3C2)c1)N1CCOCC1` the figure was -0.183%; with `O=C(c1ccc(F)cc1)n1c(=S)nc2ccccn21`, 71.7% (active). With `COc1ccc(/C=C2\SC(=O)N(CCC(=O)NC3CCS(=O)(=O)C3)C2=O)cc1` (centres undefined) the figure was 12.7%; with `COC(=O)c1c(NC(=O)COc2ccc(Cl)cc2Cl)sc2c1CC(C)(C)NC2(C)C`, -10.5%. In the case of `O=C(Nc1ccc(NC(=O)c2cccs2)cn1)c1ccco1` it was 22%. `Cc1cccc(Nc2nc(-c3ccccc3)cs2)n1`: the inhibition is 93.1% (active). For the molecule `COc1ccccc1N1CCN(S(=O)(=O)CCNC(=O)c2ccc(OC(C)C)cc2)CC1`, the inhibition was -8.31%.

On to `O=C(O)c1ccc2c(c1)C(=O)N(NC(=O)c1ccc(O)cc1)C2=O`, for which the inhibition was -2.08%. As to `CCc1ccc(C(=O)COC(=O)c2ccco2)cc1`, the inhibition is 66.8% (active). With `COc1cccc(NC(=O)CN(C)CC(=O)Nc2ccc3c(c2)CCC3)c1`, the inhibition is -11.1%. With `CC(C)n1cnc2c(NCc3ccccc3)cc(OCC3CCN(C)CC3)cc21` the figure was 77.9% (active); with `Cc1nn2c(NCCN(C)C)c3c(nc2c1-c1ccccc1)CCC3`, -33.9%. With `CN(C)C(CNC(=O)CCCOc1ccccc1)c1ccco1` (centres undefined) the figure was -5.38%; with `CCOC(=O)C(C)N(c1ccccc1Cl)S(C)(=O)=O` (centres undefined), 14.8%. With `COc1cc(/C=C(\C#N)c2nc3ccccc3[nH]2)ccc1O` the figure was 92.4% (active); with `O=C(O)c1ccc(/C=C2\SC(=S)N(NC(=O)c3ccc(Br)cc3)C2=O)cc1`, -7.64%; with `O=[N+]([O-])c1ccc(N/N=C/c2ccccc2)cc1`, 0.552%. Regarding `COc1cccc(-c2nc3cc(C)ccc3o2)c1`, the inhibition is 97.8% (active). In the case of `Cc1ccc2nc(N3CCN(C(=O)c4ccco4)CC3)sc2c1` it was -9.94%; in that of `O=C(COC(=O)c1ccccn1)NNC(=O)c1ccc(Br)cc1`, 6.84%. For `Cc1nonc1C(=O)N/N=C/c1ccc(O)cc1`, the inhibition was 98.9% (active). With `Cc1ccc(O)c(CNc2nc3ccccc3[nH]2)c1`, the inhibition was -16.5%. In the case of `O=C(CCN1CCc2ccccc2C(O)(c2ccccc2)C1)c1ccc2c(c1)OCCO2` (centres undefined) it was -26.4%; in that of `COc1ccc(C(=O)/C=C/Nc2ccccn2)cc1`, 97.2% (active).

With `COc1ccc2cc(C(=O)C3CCCN(C(=O)c4sc(C)nc4C)C3)ccc2c1` (centres undefined), the inhibition is -16.8%. Take `O=C(Nc1ccc2oc(-c3ccc4ccccc4c3)nc2c1)c1cccs1`: the inhibition is -13.1%.

On to `CCOc1cc(/C=N/NC(=O)c2cc(-c3ccccc3)nc3ccccc23)ccc1O`, for which the inhibition was 19.5%. With `Cc1cc(N2CCOCC2)nc(-c2ccc(Br)cc2)n1`, the inhibition is -6.76%. As to `CC(C)C(=O)NC(NC(=S)NC1CCS(=O)(=O)C1)C(Cl)(Cl)Cl` (centres undefined), the inhibition was -19.9%. In the case of `CC1(c2ccc(Cl)cc2)NC(=O)N(CC(=O)c2ccc3c(c2)OCO3)C1=O` (centres undefined) it was -6.26%. As to `COc1ccc2[nH]c(C(=O)Nc3ccccc3Cl)cc2c1`, the inhibition was -36%. In the case of `COCn1c(COc2ccccc2)nc2ccccc21` it was -7.24%; in that of `O=C(NCCC1=CCCCC1)C1CCN(Cc2cnn(-c3ccccc3)c2-n2cccc2)CC1`, 12.3%; in that of `Cc1ccnc(NC(=O)CNC(=O)c2ccccc2)c1`, 6.25%. Turning to `COc1ccc(Br)cc1C(=O)NC(=S)Nc1cc(-c2nc3ccccc3[nH]2)ccc1C`, the inhibition is 6.04%. With `COc1ccc(N(CC(=O)NCc2ccc(F)cc2)C(=O)CCC(=O)Nc2nccs2)cc1` the figure was -20.2%. With `Cc1ccc(S(=O)(=O)N2CCOCC2)cc1C(=O)OC1CCCCC1=O` (centres undefined) the figure was 7.83%; with `CCCCCC(O)c1cccc(OCc2ccc3ccccc3n2)c1` (centres undefined), 23%. In the case of `CSCc1ccc(C(=O)Nc2cc(C)cc(C)c2)cc1` it was 86% (active); in that of `COc1ccccc1OCC(=O)O/N=C(\N)c1ccccn1`, 13.8%; in that of `CC(OC(=O)CN1C(=O)COc2ccccc21)C(=O)NCc1ccc(F)cc1` (centres undefined), -3.56%. With `COC(=O)c1sccc1NC(=O)CC1C(=O)NCCN1C(=O)Nc1ccc(F)cc1F` (centres undefined), the inhibition is -25.4%. With `C=CCN1CCN(C(=O)CCCc2ccccc2)CC1`, the inhibition is 0.31%. With `O=C(COC(=O)CNC(=O)C1CCCCC1)NCc1ccccc1`, the inhibition is 4.4%. In the case of `O=C1COc2ccc(S(=O)(=O)Nc3ccc(OC(F)(F)F)cc3)cc2N1` it was -6.08%; in that of `COc1ccc(/C=C/c2noc(-c3ccccc3OC(C)=O)n2)cc1`, 89.4% (active). Take `CCOc1ncccc1C(=O)Nc1ccc(S(=O)(=O)Nc2nc(C)cc(C)n2)cc1`: the inhibition was -19.1%.

Regarding `Cc1ccc(C(=O)Nc2ccc3c(c2)OCCO3)cc1S(=O)(=O)N1CCOCC1`, the inhibition is 7.66%.

On to `CC(C)c1ccc(C(=O)OC2CCOC2=O)cc1` (centres undefined), for which the inhibition was -5.48%. Regarding `COC(=O)c1ccc(Oc2nc(NC(C)C)nc(SC)n2)cc1`, the inhibition was -13.9%. With `Cc1ccc(S(=O)(=O)C(C#N)c2nc3ccccc3nc2N2CCCC2)cc1C` (centres undefined) the figure was 75.9% (active). In the case of `CC(=O)N1C(C)c2ccccc2C(C)(C)CC12CCCCC2` (centres undefined) it was 5.42%.
